This is an account of results in PubChem BioAssay AID364 (The Scripps Research Institute Molecular Screening Center, 2006).

The whole screen tested about 3,300 compounds, of which about 50 (2%) were called active.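 How the source made its calls: active means concentration giving half-maximal inhibition at or below 20 micromolar; inactive means half-maximal concentration above 20 micromolar, or not dose tested.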 A selection follows. Entries with a potency or affinity are not part of this list.

This assay in a line: cytotoxicity toward Jurkat T cells, primary screen, cell-based, Jurkat E6.1, NIH starter set (AID 364).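 Further: 100% = cells treated with 4 µM doxorubicin.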 As to conditions: Jurkat E6.1 viability, ATP luminescence, 48 h; at 4 µM; stronger effect = higher value.
Regarding `Cc1cc(=O)oc(C)c1C(=O)NC12CC3CC(CC(C3)C1)C2`, the inhibition – broadly, the drop in the measured response relative to a control, in per cent – was 0.6% (inactive).

On to `COc1ccc2c(c1OC)C(=O)OC2C1c2c(cc3c(c2OC)OCO3)CCN1C` (stereo unspecified), for which the inhibition is 2.6% (inactive).

In the case of `O=C(O)CC(C(=O)OCC1CCCO1)N1CCOCC1` (stereo unspecified), the inhibition was 11.6% (inactive).

Consider `COc1nc(N(C)S(=O)(=O)c2ccc(C)cc2)nc(C)c1Cl`, for which the inhibition is 2.3% (inactive).

As to `COc1cccc(OC)c1-c1nn2c(-c3ccco3)nnc2s1`, the inhibition is -5.6% (inactive).

Regarding `Cc1ccc2[nH]c(CCN(C)C)c(CC#N)c2c1`, the inhibition was -1% (inactive).

Regarding `CC(=O)Nc1ccc(Oc2ccc3nc(C)[nH]c3c2)cc1`, the inhibition was 6.6% (inactive).

For the compound `Cn1c(=O)n(C)c2cc(C(=O)c3ccccc3)ccc21`, the inhibition was -1.7% (inactive).

In the case of `Cn1c(=O)oc2cc(C(=O)c3ccccc3)ccc21`, the inhibition is -2.2% (inactive).

On to `CCC(=O)Nc1nc(C)c(Oc2ccccc2)c(=O)[nH]1`, for which the inhibition was -13.8% (inactive).

Take `CN1CCc2c(sc3ncn4nc(-c5ccccc5O)nc4c23)C1`: the inhibition is 2.9% (inactive).

Consider `CSc1cc(C)nc(N(C)C(C)=O)n1`, for which the inhibition was -4.8% (inactive).

For the compound `CC1(c2cnc(Nc3ccccc3)s2)CCC(=O)O1` (stereo unspecified), the inhibition was 3.7% (inactive).

On to `CC1CN(c2oc(-c3ccccc3Cl)nc2C#N)CC(C)O1` (stereo unspecified), for which the inhibition was -11.7% (inactive).

In the case of `COc1ccc(/C(O)=C2/C(=O)C(=O)N(CCCN(C)C)C2c2ccccc2)cc1Cl` (stereo unspecified), the inhibition is 9.5% (inactive).

For `COc1cccc(C2/C(=C(\O)c3ccc4c(c3)OCCO4)C(=O)C(=O)N2CCCN(C)C)c1OC` (stereo unspecified), the inhibition was -10.5% (inactive).

As for `C=CCn1cnc2c(c1=O)c1nc3ccccc3nc1n2-c1ccc(Cl)cc1`, the inhibition is -1.6% (inactive).

For the compound `CCCCOC(=O)CSC1=C(C#N)C(c2ccc3c(c2)OCO3)CC(=O)N1` (stereo unspecified), the inhibition was 6.5% (inactive).

Consider `CCCOC(=O)CSC1=C(C#N)C(c2ccc3c(c2)OCO3)CC(=O)N1` (stereo unspecified), for which the inhibition was 29.3% (inactive).

Consider `CSc1nc2[nH]c3c(c2c2nnnn12)CCCC3`, for which the inhibition is 1.2% (inactive).

Turning to `CC(=O)Nc1cccc(NC(=O)CSc2nc(C)c(C)c(C)c2C#N)c1`, the inhibition was -4.8% (inactive).

Consider `COc1cc(C2C3C(=O)N(c4ccc(F)cc4)C(=O)C3ON2c2ccccc2)ccc1O` (stereo unspecified), for which the inhibition was 2.1% (inactive).

With `COc1cccc(Cn2c(NCC(C)C)nc3c2c(=O)n(C)c(=O)n3C)c1`, the inhibition was 10.8% (inactive).

As for `CCCCNc1nc2c(c(=O)n(C)c(=O)n2C)n1Cc1cccc(OC)c1`, the inhibition is 35.2% (inactive).

For the compound `CN(C)CCNC(=O)C12CC3(C)CC(C)(CC(C)(C3)C1)C2`, the inhibition is -4.1% (inactive).

Turning to `CCOc1cccc(NC(=O)C2CC(=O)NC(=Nc3ccccc3)S2)c1` (stereo unspecified), the inhibition was 15.4% (inactive).

For `Cn1c(=O)[nH]c(=O)c2c1nc(Br)n2CCSc1nnnn1-c1ccccc1`, the inhibition was -0.6% (inactive).

Take `ClC(Br)=C(n1cnc2ccccc21)n1cnc2ccccc21`: the inhibition is 3.1% (inactive).

`CC(=O)CCn1c(=O)n(CCC(C)=O)c(=O)n(CCC(C)=O)c1=O`: the inhibition is 4% (inactive).

On to `CN1CCN(C2=Nc3ccccc3Oc3ccc(Cl)cc32)CC1`, for which the inhibition was 2.6% (inactive).

Consider `Clc1ccc2c(c1)C(N1CCNCC1)=Nc1ccccc1O2`, for which the inhibition was 2.2% (inactive).

Consider `CC(C)CNC(=O)c1c(N)n(/N=C/c2cccnc2)c2nc3ccccc3nc12`, for which the inhibition is -0.2% (inactive).

Turning to `COc1cccc(C2C(C(=O)c3sc(C)nc3C)=C(O)C(=O)N2CCN2CCOCC2)c1OC` (stereo unspecified), the inhibition is 3.5% (inactive).

With `CN(C)c1oc(-c2cccs2)nc1C#N`, the inhibition was 5.5% (inactive).

As for `COc1ccc(-n2c(=O)c3c4c(sc3n3c(C)nnc23)CC(C)CC4)cc1` (stereo unspecified), the inhibition was -5% (inactive).

Turning to `COc1ccc(Nc2cc(C)nc3ccccc23)cc1`, the inhibition is 6.3% (inactive).

Consider `COc1ccc(Nc2nc(Nc3ccc(OC)cc3)nc(-n3[nH]c(=O)c(C)c3C)n2)cc1`, for which the inhibition was 4.5% (inactive).

Take `Cc1[nH]c2ccc(F)cc2c(=O)c1SC(F)(F)C(F)C(F)(F)F` (stereo unspecified): the inhibition is 1.9% (inactive).

For `COc1ccc(C(=O)c2oc3nc(C)cc(C)c3c2N)cc1`, the inhibition is -3.3% (inactive).

`C=CCn1c(SCc2c(F)c(F)c(F)c(F)c2F)nc(O)cc1=O`: the inhibition was -3.4% (inactive).

Take `CC(C)C(C(=O)Nc1ncn[nH]1)N1C(=O)c2ccccc2C1=O` (stereo unspecified): the inhibition is 1% (inactive).
